{
  "source": "PubChem BioAssay",
  "key": {"[1]": {"assay": "yeast AGP1-GFP fluorescence change, single-dose – cell-based, flow cytometry, S. cerevisiae, cherry picks, confirmation (AID 2273);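 also: median GFP channel fluorescence over the whole cell population gate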", "settings": "S. cerevisiae AGP1-GFP strain, 3 h, at 10 µM"}, "[2]": {"assay": "interference with biotin-avidin bead interaction – biochemical, flow cytometry, bead-based, counter-screen for RGS protein interaction modulators (AID 1783;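 active = inhibition above 50%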;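 also: median green fluorescence of gated singlet beads compared with DMSO control wells; 0% = DMSO wells and 100% = complete loss of bead fluorescence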)", "settings": "streptavidin beads, fluorescein-biotin binding; at 10 µM, stronger effect = higher value"}, "[3]": {"target": "Guanine nucleotide-binding protein G(o) subunit alpha (Homo sapiens) (UniProt P09471)", "sequence (P09471 whole entry, looked up)": "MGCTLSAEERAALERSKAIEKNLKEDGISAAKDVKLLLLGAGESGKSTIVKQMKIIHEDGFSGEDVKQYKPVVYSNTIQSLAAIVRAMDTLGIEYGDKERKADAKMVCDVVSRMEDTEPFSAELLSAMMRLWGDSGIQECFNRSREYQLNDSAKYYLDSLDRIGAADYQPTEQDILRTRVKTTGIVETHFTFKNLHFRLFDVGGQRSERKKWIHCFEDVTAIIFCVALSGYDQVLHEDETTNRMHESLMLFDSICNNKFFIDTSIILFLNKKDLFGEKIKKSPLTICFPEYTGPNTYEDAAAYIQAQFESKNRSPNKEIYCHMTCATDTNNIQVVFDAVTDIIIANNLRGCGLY", "assay": "retest of RGS8-Galphao interaction hits – biochemical, multiplexed bead flow cytometry, single concentration, confirmation (AID 1836; in the data active = binding response below about 72% or above about 130%; inactive = in between;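 also: Galphao activated as GDP AlF4 complex before binding bead RGS8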)", "settings": "bead-based flow cytometry RGS8-Galphao binding, fluorescence; at 10 µM; actives lie on both sides"}, "[4]": {"target": "Guanine nucleotide-binding protein G(o) subunit alpha (Homo sapiens) (UniProt P09471)", "assay": "retest of RGS7-Galphao interaction hits – biochemical, multiplexed bead flow cytometry, single concentration, confirmation (AID 1837; in the data active = response below about 75% or above about 130%; inactive = in between;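 also: fluorescent Galphao activated with GDP and aluminum fluoride binding bead-coupled RGS7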)", "settings": "bead-based flow cytometry RGS7-Galphao binding; at 10 µM; actives lie on both sides"}, "[5]": {"target": "Regulator of G-protein signaling 16 (Homo sapiens) + Guanine nucleotide-binding protein G(o) subunit alpha (Homo sapiens) (UniProt O15492+P09471)", "sequence (O15492 whole entry, looked up)": "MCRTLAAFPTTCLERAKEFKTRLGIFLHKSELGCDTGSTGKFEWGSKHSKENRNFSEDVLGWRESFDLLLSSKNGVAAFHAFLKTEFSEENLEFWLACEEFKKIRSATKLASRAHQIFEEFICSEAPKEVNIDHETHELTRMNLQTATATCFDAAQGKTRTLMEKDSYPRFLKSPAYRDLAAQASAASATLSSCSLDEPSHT", "sequence (P09471 whole entry, looked up)": "as the sequence (P09471 whole entry, looked up) above", "assay": "RGS16 and Galphao interaction regulators – biochemical, single concentration, multiplexed bead flow cytometry, confirmation (AID 1838; in the data active = response below about 74% or above about 130%; inactive = in between;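 also: Galphao activated as the GDP aluminium fluoride complex binding bead-coupled RGS16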)", "settings": "bead-based flow cytometry, at 10 µM, actives lie on both sides"}, "[6]": {"target": "Guanine nucleotide-binding protein G(o) subunit alpha (Homo sapiens) (UniProt P09471)", "assay": "RGS4 and Galphao interaction regulators – biochemical, single concentration, multiplexed bead flow cytometry, confirmation (AID 1840; in the data active = binding response below about 74% or above about 130%; inactive = in between)", "settings": "at 10 µM, actives lie on both sides"}, "[7]": {"target": "Guanine nucleotide-binding protein G(o) subunit alpha (Homo sapiens) + Regulator of G-protein signaling 19 (Homo sapiens) (UniProt P09471+P49795)", "sequence (P09471 whole entry, looked up)": "as above", "sequence (P49795 whole entry, looked up)": "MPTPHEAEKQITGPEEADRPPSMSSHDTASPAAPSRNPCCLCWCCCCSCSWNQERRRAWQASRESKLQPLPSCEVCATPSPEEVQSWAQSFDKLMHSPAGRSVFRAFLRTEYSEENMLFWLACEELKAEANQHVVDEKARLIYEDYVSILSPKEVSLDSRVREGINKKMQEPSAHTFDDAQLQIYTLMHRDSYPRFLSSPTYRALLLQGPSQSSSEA", "assay": "RGS19 interaction with Gαo, hit retest – biochemical, single point, multiplexed bead flow cytometry, confirmation (AID 1841; in the data active = response below about 50% or above about 160%; inactive = in between;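 also: 100% = no compound control and 0% = blank background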)", "settings": "bead-based flow cytometry RGS19-Galphao binding; at 10 µM; actives lie on both sides"}, "[8]": {"target": "Regulator of G-protein signaling 16 (Homo sapiens) (UniProt O15492)", "assay": "small molecules altering RGS protein interactions with GNAO1 – biochemical, multiplexed beads, flow cytometry, RGS4/7/8/16/19, primary screen (AID 1504);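 also: fluorescently labeled Galpha-o bound to GDP with aluminium fluoride binding biotinylated RGS beads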", "settings": "multiplexed bead flow cytometry, measured here: RGS16 interaction, at 10 µM"}, "[9]": {"target": "Regulator of G-protein signaling 19 (Homo sapiens) (UniProt P49795)", "assay": "small molecules altering RGS protein interactions with GNAO1 – biochemical, multiplexed beads, flow cytometry, RGS4/7/8/16/19, primary screen (AID 1504)", "settings": "multiplexed bead flow cytometry, measured here: RGS19 interaction, at 10 µM"}, "[10]": {"target": "Regulator of G-protein signaling 7 (Homo sapiens) (UniProt P49802)", "assay": "small molecules altering RGS protein interactions with GNAO1 – biochemical, multiplexed beads, flow cytometry, RGS4/7/8/16/19, primary screen (AID 1504)", "settings": "multiplexed bead flow cytometry, measured here: RGS7 interaction, at 10 µM"}, "[11]": {"target": "Regulator of G-protein signaling 8 (Homo sapiens) (UniProt P57771)", "assay": "small molecules altering RGS protein interactions with GNAO1 – biochemical, multiplexed beads, flow cytometry, RGS4/7/8/16/19, primary screen (AID 1504)", "settings": "multiplexed bead flow cytometry, measured here: RGS8 interaction, at 10 µM"}},
  "note": "This is one part of the list. Activity calls are given as the source filed them.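 The calls were made as follows, unless noted: active = GFP response above 150% of the DMSO level; inconclusive = fewer than 70 events counted for a yeast strain; inactive = the rest.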",
  "data": [
    {"smiles": "N#C/C(C(N)=O)=c1/ccc2c(c1)N1C3=C(CCCC3)CC3CCCCC31N=2", "note": "(centres undefined)", "values": [
      {"measurement": "GFP response, % of DMSO", "setting": "[1]", "result": "100% (inactive)"}
    ]},
    {"smiles": "O=C1ON=C(c2ccc(Cl)cc2)/C1=C/c1ccc(O)cc1", "values": [
      {"measurement": "GFP response, % of DMSO", "setting": "[1]", "result": "95.4% (inactive)"}
    ]},
    {"smiles": "CCCOc1ccc(Cc2c(Cl)nc(SC)nc2NC)cc1", "values": [
      {"measurement": "inhibition", "setting": "[2]", "result": "-0.2% (inactive)"},
      {"measurement": "binding response (% of control)", "setting": "[3]", "result": "102% (inactive)"},
      {"measurement": "response (percent of control binding)", "setting": "[4]", "result": "94.9% (inactive)"},
      {"measurement": "response (% of control binding)", "setting": "[5]", "result": "99.9% (inactive)"},
      {"measurement": "binding response (% of control)", "setting": "[6]", "result": "101% (inactive)"},
      {"measurement": "response (percent of control binding)", "setting": "[7]", "result": "67.1% (inactive)"}
    ]},
    {"smiles": "O=C(NCCN1CCN(c2ccccc2)CC1)c1cccc(Br)c1", "values": [
      {"measurement": "GFP response, % of DMSO", "setting": "[1]", "result": "100% (inactive)"}
    ]},
    {"smiles": "Cc1ccc(OCCCCn2ccnc2C)c(C)c1", "values": [
      {"measurement": "GFP response, % of DMSO", "setting": "[1]", "result": "101% (inactive)"}
    ]},
    {"smiles": "Oc1ccc(N=Nc2nccs2)c(O)c1", "values": [
      {"measurement": "RGS16–Galpha-o binding response", "setting": "[8]", "result": -16.2, "unit": "%"},
      {"measurement": "RGS19–Galpha-o binding response", "setting": "[9]", "result": 158, "unit": "%"},
      {"measurement": "RGS7–Galpha-o binding response", "setting": "[10]", "result": 270, "unit": "%"},
      {"measurement": "RGS8–Galpha-o binding response", "setting": "[11]", "result": 6.26, "unit": "%"},
      {"measurement": "inhibition", "setting": "[2]", "result": "-1.7% (inactive)"},
      {"measurement": "binding response (% of control)", "setting": "[3]", "result": "99% (inactive)"},
      {"measurement": "response (percent of control binding)", "setting": "[4]", "result": "96.5% (inactive)"},
      {"measurement": "response (% of control binding)", "setting": "[5]", "result": "97.6% (inactive)"},
      {"measurement": "binding response (% of control)", "setting": "[6]", "result": "98.7% (inactive)"},
      {"measurement": "response (percent of control binding)", "setting": "[7]", "result": "99.6% (inactive)"}
    ]},
    {"smiles": "O=[N+]([O-])c1cccc2cn[nH]c12", "values": [
      {"measurement": "GFP response, % of DMSO", "setting": "[1]", "result": "105% (inactive)"}
    ]},
    {"smiles": "O=C(Nc1ccccc1)OCc1cc(-c2ccc(Cl)cc2)on1", "values": [
      {"measurement": "inhibition", "setting": "[2]", "result": "2.5% (inactive)"},
      {"measurement": "binding response (% of control)", "setting": "[3]", "result": "107% (inactive)"},
      {"measurement": "response (percent of control binding)", "setting": "[4]", "result": "88.4% (inactive)"},
      {"measurement": "response (% of control binding)", "setting": "[5]", "result": "107% (inactive)"},
      {"measurement": "binding response (% of control)", "setting": "[6]", "result": "93.7% (inactive)"},
      {"measurement": "response (percent of control binding)", "setting": "[7]", "result": "55.4% (inactive)"}
    ]},
    {"smiles": "CCCC1C(c2ccccc2)C(C#N)(C#N)C2(C#N)CC1(N)NC2=O", "note": "(centres undefined)", "values": [
      {"measurement": "RGS16–Galpha-o binding response", "setting": "[8]", "result": 178, "unit": "%"},
      {"measurement": "RGS19–Galpha-o binding response", "setting": "[9]", "result": 474, "unit": "%"},
      {"measurement": "RGS7–Galpha-o binding response", "setting": "[10]", "result": 152, "unit": "%"},
      {"measurement": "RGS8–Galpha-o binding response", "setting": "[11]", "result": 116, "unit": "%"},
      {"measurement": "inhibition", "setting": "[2]", "result": "0.8% (inactive)"},
      {"measurement": "binding response (% of control)", "setting": "[3]", "result": "103% (inactive)"},
      {"measurement": "response (percent of control binding)", "setting": "[4]", "result": "105% (inactive)"},
      {"measurement": "response (% of control binding)", "setting": "[5]", "result": "102% (inactive)"},
      {"measurement": "binding response (% of control)", "setting": "[6]", "result": "103% (inactive)"},
      {"measurement": "response (percent of control binding)", "setting": "[7]", "result": "105% (inactive)"}
    ]},
    {"smiles": "Cc1ccc(S(=O)(=O)NCC(=O)OCC(=O)N2CCc3ccccc32)cc1", "values": [
      {"measurement": "RGS16–Galpha-o binding response", "setting": "[8]", "result": 604, "unit": "%"},
      {"measurement": "RGS19–Galpha-o binding response", "setting": "[9]", "result": 93.8, "unit": "%"},
      {"measurement": "RGS7–Galpha-o binding response", "setting": "[10]", "result": 139, "unit": "%"},
      {"measurement": "RGS8–Galpha-o binding response", "setting": "[11]", "result": 117, "unit": "%"},
      {"measurement": "inhibition", "setting": "[2]", "result": "-1.7% (inactive)"},
      {"measurement": "binding response (% of control)", "setting": "[3]", "result": "102% (inactive)"},
      {"measurement": "response (percent of control binding)", "setting": "[4]", "result": "99.5% (inactive)"},
      {"measurement": "response (% of control binding)", "setting": "[5]", "result": "98.9% (inactive)"},
      {"measurement": "binding response (% of control)", "setting": "[6]", "result": "99.7% (inactive)"},
      {"measurement": "response (percent of control binding)", "setting": "[7]", "result": "97.4% (inactive)"}
    ]},
    {"smiles": "COc1ccc(C(=O)NCC2OCCc3ccccc32)cc1", "note": "(centres undefined)", "values": [
      {"measurement": "GFP response, % of DMSO", "setting": "[1]", "result": "91.3% (inactive)"}
    ]},
    {"smiles": "c1cnc2c(c1)ccc1cccnc12", "values": [
      {"measurement": "GFP response, % of DMSO", "setting": "[1]", "result": "102% (inactive)"}
    ]},
    {"smiles": "Cn1c(=O)c2c(n(Cc3ccccc3)c1=O)NC(=O)C2CC(=O)N1CCc2ccccc2C1", "note": "(centres undefined)", "values": [
      {"measurement": "RGS16–Galpha-o binding response", "setting": "[8]", "result": -1.02, "unit": "%"},
      {"measurement": "RGS19–Galpha-o binding response", "setting": "[9]", "result": 241, "unit": "%"},
      {"measurement": "RGS7–Galpha-o binding response", "setting": "[10]", "result": 13.5, "unit": "%"},
      {"measurement": "RGS8–Galpha-o binding response", "setting": "[11]", "result": 12.1, "unit": "%"},
      {"measurement": "inhibition", "setting": "[2]", "result": "0.9% (inactive)"},
      {"measurement": "binding response (% of control)", "setting": "[3]", "result": "100% (inactive)"},
      {"measurement": "response (percent of control binding)", "setting": "[4]", "result": "112% (inactive)"},
      {"measurement": "response (% of control binding)", "setting": "[5]", "result": "95.4% (inactive)"},
      {"measurement": "binding response (% of control)", "setting": "[6]", "result": "105% (inactive)"},
      {"measurement": "response (percent of control binding)", "setting": "[7]", "result": "102% (inactive)"}
    ]}
  ]
}
